The record followed here is PMC7862700, “An all-to-all approach to the identification of sequence-specific readers for epigenetic DNA modifications on cytosine”.

Assay in all cases: DAPPL (digital affinity profiling via proximity ligation, sequencing); 10 mM Tris-HCl pH 7.5, 50 mM NaCl, 1 mM DTT, 4% glycerol, room temperature, 30 min; GST-TFs on glutathione beads, 16-mer random dsDNA library, 0.1% formaldehyde crosslink after washing; high values mean tight binding
The target of one assay is T1, FLI1 (Homo sapiens, UniProt Q01543 1-452).
T1 sequence: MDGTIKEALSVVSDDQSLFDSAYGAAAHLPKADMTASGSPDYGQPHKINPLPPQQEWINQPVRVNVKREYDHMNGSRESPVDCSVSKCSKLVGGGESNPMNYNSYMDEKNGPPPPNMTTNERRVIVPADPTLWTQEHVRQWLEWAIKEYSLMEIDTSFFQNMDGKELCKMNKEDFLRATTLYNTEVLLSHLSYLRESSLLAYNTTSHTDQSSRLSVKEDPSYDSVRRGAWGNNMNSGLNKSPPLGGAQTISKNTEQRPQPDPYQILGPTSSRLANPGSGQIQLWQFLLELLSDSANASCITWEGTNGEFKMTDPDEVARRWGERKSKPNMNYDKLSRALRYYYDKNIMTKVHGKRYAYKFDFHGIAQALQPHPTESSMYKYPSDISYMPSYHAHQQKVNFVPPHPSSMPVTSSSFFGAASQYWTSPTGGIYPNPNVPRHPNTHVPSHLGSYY
Conditions: protein: recombinant; tags: N-terminal GST; dsDNA, one strand shown. The procedure, abridged: (§1)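 Pools were built from human transcription factors expressed in yeast as GST fusions, captured on glutathione beads and DNA-barcoded, along with a tag-only sample. Incubation with 200 nmole of a 16-mer random double-stranded DNA library lasted 30 min at room temperature in Tris/NaCl/DTT/glycerol buffer, and was followed by washing, 0.1% formaldehyde crosslinking, proximity ligation, PCR amplification and Illumina NextSeq500 sequencing. Binding signal is the quotient of each hexamer's read frequency for a factor and its frequency for the tag-only sample.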

In a further assay the target is T2, ELK1 (Homo sapiens, UniProt P19419 1-428).
T2 sequence: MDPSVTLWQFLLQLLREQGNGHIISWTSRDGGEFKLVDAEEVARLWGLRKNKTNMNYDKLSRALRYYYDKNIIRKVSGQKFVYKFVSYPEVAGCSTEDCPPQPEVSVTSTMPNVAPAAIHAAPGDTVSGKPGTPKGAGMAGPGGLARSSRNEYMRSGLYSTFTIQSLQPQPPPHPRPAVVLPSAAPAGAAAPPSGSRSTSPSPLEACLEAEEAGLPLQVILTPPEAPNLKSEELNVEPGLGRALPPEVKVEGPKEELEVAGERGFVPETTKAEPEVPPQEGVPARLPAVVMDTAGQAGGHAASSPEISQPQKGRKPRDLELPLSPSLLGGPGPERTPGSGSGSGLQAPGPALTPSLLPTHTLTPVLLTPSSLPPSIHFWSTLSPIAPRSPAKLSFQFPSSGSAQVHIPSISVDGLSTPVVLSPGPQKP
Particulars: protein: recombinant; tags: N-terminal GST; dsDNA, one strand shown. The procedure, abridged: as §1

The target of the next assay is T3, GABPA (Homo sapiens, UniProt Q06546 1-454).
T3 sequence: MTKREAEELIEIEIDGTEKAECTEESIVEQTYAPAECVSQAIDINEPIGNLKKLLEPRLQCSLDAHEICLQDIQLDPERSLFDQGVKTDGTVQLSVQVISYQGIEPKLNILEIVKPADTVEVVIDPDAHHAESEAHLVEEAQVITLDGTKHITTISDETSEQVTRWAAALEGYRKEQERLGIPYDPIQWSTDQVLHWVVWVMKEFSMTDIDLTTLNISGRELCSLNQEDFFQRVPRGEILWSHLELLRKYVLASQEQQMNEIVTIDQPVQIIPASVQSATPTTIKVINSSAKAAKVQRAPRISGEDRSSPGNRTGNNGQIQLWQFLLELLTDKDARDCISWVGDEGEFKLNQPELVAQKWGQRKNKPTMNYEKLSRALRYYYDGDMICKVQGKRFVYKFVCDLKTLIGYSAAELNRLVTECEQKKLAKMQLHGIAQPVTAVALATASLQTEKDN
Conditions: protein: recombinant; tags: N-terminal GST; dsDNA, one strand shown. The procedure, abridged: as §1

Another assay has as its target T4, ERG (Homo sapiens, UniProt P11308 1-479).
T4 sequence: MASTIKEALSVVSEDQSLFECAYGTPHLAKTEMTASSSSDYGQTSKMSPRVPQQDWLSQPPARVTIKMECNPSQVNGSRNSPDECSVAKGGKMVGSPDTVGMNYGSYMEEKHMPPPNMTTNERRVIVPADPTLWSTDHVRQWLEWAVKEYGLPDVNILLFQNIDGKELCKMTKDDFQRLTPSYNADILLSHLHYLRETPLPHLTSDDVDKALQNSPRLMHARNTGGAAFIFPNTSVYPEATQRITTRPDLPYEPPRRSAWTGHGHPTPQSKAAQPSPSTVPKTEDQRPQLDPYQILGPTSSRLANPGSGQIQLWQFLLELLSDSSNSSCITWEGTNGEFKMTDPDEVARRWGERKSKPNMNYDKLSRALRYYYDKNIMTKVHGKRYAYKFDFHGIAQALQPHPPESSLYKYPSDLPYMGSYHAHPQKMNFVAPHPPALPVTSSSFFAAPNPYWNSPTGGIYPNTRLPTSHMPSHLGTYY
Conditions: protein: recombinant; tags: N-terminal GST; dsDNA, one strand shown. The procedure, abridged:
as §1

The next assay addresses ELF1 (Homo sapiens, UniProt P32519 1-619). Conditions: protein: recombinant; tags: N-terminal GST; dsDNA, one strand shown. In outline: as §1
For another assay, the target named is T5, EHF (Homo sapiens, UniProt Q9NZC4 1-300).
T5 sequence: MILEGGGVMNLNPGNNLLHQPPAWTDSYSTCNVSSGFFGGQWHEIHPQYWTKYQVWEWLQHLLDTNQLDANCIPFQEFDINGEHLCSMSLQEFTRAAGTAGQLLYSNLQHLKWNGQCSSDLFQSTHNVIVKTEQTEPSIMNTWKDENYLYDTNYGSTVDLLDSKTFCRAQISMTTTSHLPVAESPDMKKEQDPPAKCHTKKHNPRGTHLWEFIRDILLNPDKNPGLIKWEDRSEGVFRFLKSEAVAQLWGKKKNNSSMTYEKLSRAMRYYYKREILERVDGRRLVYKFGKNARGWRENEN
Conditions: protein: recombinant; tags: N-terminal GST; dsDNA, one strand shown. The procedure, abridged: as §1

The target of a further assay is SPI1 (Homo sapiens, UniProt P17947 1-270). Conditions: protein: recombinant; tags: N-terminal GST; dsDNA, one strand shown. The procedure, abridged:
as §1

Another assay has as its target SPIB (Homo sapiens, UniProt Q01892 1-262). Particulars: protein: recombinant; tags: N-terminal GST; dsDNA, one strand shown. The procedure, abridged: as §1
In a further assay the target is T6, ELK3 (Homo sapiens, UniProt P41970 1-407).
T6 sequence: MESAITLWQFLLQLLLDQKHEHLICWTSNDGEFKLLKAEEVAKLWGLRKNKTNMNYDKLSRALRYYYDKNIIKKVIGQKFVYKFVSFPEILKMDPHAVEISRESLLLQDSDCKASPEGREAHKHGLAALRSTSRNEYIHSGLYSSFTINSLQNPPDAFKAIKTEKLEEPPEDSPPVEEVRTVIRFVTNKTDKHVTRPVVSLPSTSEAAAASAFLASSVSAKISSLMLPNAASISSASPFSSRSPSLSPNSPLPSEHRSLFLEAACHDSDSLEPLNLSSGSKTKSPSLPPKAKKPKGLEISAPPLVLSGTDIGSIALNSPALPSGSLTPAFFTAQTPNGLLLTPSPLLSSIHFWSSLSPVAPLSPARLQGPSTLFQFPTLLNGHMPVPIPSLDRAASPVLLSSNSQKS
Conditions: protein: recombinant; tags: N-terminal GST; dsDNA, one strand shown. The procedure, abridged:
as §1

In a further assay the target is T7, FEV (Homo sapiens, UniProt Q99581 1-238).
T7 sequence: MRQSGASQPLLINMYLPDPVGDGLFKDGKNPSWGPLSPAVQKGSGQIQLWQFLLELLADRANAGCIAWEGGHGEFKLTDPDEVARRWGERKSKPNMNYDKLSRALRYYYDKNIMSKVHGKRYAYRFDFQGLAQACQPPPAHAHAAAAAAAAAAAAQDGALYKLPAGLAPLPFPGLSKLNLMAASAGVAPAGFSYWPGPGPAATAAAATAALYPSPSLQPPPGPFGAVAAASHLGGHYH
Conditions: protein: recombinant; tags: N-terminal GST; dsDNA, one strand shown. The procedure, abridged: as §1

For another assay, the target named is ETV5 (Homo sapiens, UniProt P41161 1-510). Conditions: protein: recombinant; tags: N-terminal GST; dsDNA, one strand shown. The procedure, abridged:
as §1

The target of the next assay is HSF1 (Homo sapiens, UniProt Q00613 1-529). Particulars: protein: recombinant; tags: N-terminal GST; chain copies: 3; dsDNA, one strand shown. The procedure, abridged:
as §1

The next assay deals with T8, SPIC (Homo sapiens, UniProt Q8N5J4 1-248).
T8 sequence: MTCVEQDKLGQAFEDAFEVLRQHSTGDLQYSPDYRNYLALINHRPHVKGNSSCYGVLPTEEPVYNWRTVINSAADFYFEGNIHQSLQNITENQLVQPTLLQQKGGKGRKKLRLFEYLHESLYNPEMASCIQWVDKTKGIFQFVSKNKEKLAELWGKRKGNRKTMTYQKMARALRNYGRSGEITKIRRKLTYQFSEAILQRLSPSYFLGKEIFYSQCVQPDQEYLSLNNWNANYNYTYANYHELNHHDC
Conditions: protein: recombinant; tags: N-terminal GST; dsDNA, one strand shown. In outline: as §1

In another assay the target is ELF4 (Homo sapiens, UniProt Q99607 1-663). Conditions: protein: recombinant; tags: N-terminal GST; dsDNA, one strand shown. In outline:
as §1

The next assay concerns the target T9, ELK4 (Homo sapiens, UniProt P28324-2 1-405).
T9 sequence: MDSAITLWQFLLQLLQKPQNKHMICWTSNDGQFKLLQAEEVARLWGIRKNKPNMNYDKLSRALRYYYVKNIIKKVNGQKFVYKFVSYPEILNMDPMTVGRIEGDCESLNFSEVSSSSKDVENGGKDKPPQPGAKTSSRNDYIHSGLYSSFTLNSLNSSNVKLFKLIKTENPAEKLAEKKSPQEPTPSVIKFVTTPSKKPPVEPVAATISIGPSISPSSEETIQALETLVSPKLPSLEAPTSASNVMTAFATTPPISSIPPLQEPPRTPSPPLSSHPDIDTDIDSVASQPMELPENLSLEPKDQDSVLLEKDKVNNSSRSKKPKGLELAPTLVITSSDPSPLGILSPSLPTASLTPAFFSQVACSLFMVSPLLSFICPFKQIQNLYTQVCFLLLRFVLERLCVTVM
Conditions: protein: recombinant; tags: N-terminal GST; dsDNA, one strand shown. The procedure, abridged: as §1

The target in another assay is T10, ETV2 (Homo sapiens, UniProt O00321 1-342).
T10 sequence: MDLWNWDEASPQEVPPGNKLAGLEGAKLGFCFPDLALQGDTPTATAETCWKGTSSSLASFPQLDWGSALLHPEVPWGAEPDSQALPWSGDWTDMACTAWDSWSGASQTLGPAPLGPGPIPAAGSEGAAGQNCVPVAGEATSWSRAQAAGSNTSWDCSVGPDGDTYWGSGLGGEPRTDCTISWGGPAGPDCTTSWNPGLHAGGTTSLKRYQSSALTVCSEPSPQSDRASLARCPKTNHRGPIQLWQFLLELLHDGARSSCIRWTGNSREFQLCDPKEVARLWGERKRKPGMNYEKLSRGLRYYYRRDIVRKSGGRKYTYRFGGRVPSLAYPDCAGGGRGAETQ
Particulars: protein: recombinant; tags: N-terminal GST; dsDNA, one strand shown. In outline:
as §1

A further assay concerns the target T11, ELF3 (Homo sapiens, UniProt P78545 1-371).
T11 sequence: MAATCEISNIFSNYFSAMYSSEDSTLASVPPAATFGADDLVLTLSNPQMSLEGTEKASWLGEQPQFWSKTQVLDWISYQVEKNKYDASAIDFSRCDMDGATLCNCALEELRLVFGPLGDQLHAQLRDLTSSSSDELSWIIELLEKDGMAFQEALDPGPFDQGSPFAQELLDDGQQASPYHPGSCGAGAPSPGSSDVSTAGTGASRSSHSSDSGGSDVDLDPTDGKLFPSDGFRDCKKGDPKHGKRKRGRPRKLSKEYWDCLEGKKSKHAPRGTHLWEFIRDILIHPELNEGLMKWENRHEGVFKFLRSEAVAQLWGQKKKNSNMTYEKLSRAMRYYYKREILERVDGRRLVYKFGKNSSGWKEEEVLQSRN
Conditions: protein: recombinant; tags: N-terminal GST; dsDNA, one strand shown. The procedure, abridged:
as §1

A further assay addresses CRX (Homo sapiens, UniProt O43186 1-299). Conditions: protein: recombinant; tags: N-terminal GST; dsDNA, one strand shown. The procedure, abridged: as §1
For another assay, the target named is ETV1 (Homo sapiens, UniProt P50549 1-477). Particulars: protein: recombinant; tags: N-terminal GST; dsDNA, one strand shown. The procedure, abridged: as §1
Sequence of ETV1 (P50549 whole entry): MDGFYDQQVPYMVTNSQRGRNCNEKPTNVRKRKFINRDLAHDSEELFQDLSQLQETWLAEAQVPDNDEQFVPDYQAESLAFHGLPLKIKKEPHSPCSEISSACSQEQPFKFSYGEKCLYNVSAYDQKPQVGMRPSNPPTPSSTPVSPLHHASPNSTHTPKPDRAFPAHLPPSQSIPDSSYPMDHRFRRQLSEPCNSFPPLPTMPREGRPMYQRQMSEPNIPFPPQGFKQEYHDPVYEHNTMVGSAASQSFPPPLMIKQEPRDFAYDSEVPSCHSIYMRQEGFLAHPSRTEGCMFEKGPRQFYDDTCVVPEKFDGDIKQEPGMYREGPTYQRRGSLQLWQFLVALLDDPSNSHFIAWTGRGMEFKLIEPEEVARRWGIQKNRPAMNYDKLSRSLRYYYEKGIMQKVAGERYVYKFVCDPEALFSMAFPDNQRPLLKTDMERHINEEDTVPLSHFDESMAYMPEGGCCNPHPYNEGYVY

Sequence of ELF1 (P32519 whole entry): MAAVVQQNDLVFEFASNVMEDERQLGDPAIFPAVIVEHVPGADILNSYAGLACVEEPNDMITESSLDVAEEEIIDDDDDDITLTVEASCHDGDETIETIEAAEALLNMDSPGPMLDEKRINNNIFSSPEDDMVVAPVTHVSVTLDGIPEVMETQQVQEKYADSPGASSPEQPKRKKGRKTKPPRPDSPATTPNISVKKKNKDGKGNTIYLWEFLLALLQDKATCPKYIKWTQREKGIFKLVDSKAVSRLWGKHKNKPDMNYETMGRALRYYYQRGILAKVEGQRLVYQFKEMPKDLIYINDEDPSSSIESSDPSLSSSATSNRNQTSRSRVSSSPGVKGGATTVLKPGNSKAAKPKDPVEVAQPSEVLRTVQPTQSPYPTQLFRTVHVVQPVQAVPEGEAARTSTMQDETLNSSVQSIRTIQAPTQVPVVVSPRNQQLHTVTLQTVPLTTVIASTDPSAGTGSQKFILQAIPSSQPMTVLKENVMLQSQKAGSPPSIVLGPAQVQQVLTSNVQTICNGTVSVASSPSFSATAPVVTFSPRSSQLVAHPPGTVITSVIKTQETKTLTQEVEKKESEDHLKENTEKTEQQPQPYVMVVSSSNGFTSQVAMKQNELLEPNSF
Sequence of HSF1 (Q00613 whole entry): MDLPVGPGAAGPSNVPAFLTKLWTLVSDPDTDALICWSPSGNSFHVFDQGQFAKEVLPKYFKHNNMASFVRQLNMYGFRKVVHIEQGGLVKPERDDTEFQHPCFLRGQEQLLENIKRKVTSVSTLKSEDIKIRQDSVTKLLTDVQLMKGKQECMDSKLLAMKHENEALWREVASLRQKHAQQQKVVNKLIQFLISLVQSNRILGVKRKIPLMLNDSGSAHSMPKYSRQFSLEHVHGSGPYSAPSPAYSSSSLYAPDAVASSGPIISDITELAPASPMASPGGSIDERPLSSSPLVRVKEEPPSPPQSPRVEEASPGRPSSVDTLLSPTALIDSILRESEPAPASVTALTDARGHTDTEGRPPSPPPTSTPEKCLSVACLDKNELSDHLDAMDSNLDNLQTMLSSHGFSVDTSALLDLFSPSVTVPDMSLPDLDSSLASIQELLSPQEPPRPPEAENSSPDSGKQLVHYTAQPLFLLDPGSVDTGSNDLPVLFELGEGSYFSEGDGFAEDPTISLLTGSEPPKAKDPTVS
Sequence of CRX (O43186 whole entry): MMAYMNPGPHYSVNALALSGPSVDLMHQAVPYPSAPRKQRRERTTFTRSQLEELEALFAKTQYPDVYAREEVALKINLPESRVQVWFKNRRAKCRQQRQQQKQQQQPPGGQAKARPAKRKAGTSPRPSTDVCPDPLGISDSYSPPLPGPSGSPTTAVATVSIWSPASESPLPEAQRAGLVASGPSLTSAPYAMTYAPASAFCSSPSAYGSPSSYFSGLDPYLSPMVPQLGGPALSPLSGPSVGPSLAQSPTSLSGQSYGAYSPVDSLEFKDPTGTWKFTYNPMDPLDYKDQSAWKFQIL
Sequence of ETV5 (P41161 whole entry): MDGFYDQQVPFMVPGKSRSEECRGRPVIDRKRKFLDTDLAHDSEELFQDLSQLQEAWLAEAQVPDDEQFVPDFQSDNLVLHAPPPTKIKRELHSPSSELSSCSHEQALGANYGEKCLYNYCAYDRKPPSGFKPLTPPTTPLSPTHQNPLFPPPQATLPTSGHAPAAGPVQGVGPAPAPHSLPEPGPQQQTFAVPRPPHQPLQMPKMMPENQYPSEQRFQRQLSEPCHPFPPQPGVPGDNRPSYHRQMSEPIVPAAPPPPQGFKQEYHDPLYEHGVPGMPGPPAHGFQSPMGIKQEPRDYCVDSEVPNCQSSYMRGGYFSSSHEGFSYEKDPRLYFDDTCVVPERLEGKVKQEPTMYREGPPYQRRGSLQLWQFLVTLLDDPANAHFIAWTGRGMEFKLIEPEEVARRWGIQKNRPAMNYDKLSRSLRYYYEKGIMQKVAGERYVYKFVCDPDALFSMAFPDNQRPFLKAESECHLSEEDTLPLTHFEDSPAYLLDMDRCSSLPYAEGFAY
Sequence of SPIB (Q01892 whole entry): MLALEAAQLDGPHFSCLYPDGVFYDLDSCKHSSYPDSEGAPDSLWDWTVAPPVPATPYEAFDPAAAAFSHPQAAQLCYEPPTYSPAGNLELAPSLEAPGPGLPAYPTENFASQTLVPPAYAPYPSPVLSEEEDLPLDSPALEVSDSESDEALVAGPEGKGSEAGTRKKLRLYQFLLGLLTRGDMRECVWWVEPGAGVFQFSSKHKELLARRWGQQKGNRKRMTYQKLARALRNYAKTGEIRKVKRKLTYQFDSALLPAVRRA
Sequence of ELF4 (Q99607 whole entry): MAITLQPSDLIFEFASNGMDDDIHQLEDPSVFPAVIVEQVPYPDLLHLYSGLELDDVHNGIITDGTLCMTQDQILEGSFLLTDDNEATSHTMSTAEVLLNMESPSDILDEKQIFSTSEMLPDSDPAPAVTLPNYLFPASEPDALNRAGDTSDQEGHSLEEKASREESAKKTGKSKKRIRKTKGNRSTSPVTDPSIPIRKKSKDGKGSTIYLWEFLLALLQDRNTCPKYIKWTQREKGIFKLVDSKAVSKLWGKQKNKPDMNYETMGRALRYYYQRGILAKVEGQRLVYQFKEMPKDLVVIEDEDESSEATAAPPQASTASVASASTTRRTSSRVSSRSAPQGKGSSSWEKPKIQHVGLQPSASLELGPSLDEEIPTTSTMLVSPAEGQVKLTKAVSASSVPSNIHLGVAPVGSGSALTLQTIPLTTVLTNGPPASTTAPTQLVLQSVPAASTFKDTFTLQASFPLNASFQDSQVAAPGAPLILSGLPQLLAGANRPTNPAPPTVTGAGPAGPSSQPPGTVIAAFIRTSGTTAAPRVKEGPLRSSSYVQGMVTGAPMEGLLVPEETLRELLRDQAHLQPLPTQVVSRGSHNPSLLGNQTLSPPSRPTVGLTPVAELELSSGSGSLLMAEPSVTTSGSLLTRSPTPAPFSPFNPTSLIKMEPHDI

As for TTTACG, the binding signal with FLI1 was 1.39 fold enrichment (6-mer frequency, TF over GST control); with ELK1, 1.28 fold enrichment (6-mer frequency, TF over GST control); with GABPA it was 1.34 fold enrichment (6-mer frequency, TF over GST control); in the assay with ERG, 1.26 fold enrichment (6-mer frequency, TF over GST control); with ELF1, 1.26 fold enrichment (6-mer frequency, TF over GST control); with EHF, 1.3 fold enrichment (6-mer frequency, TF over GST control). Moreover, the binding signal is 1.33 fold enrichment (6-mer frequency, TF over GST control) with SPI1; 1.23 fold enrichment (6-mer frequency, TF over GST control) with SPIB; 1.27 fold enrichment (6-mer frequency, TF over GST control) with ELK3; 1.26 fold enrichment (6-mer frequency, TF over GST control) with FEV; 1.28 fold enrichment (6-mer frequency, TF over GST control) with ETV5; 1.32 fold enrichment (6-mer frequency, TF over GST control) with HSF1. Further, the binding signal in the assay with SPIC is 1.24 fold enrichment (6-mer frequency, TF over GST control); in the assay with ELF4, 1.32 fold enrichment (6-mer frequency, TF over GST control); with ELK4, 1.29 fold enrichment (6-mer frequency, TF over GST control); in the assay with ETV2, 1.33 fold enrichment (6-mer frequency, TF over GST control); with ELF3 it was 1.28 fold enrichment (6-mer frequency, TF over GST control); in the assay with CRX, 1.62 fold enrichment (6-mer frequency, TF over GST control). Besides, the binding signal with ETV1 is 1.32 fold enrichment (6-mer frequency, TF over GST control).
